High-throughput results as filed in PubChem.
Compounds with a hit are over-represented: about 3.9% of the library has one in this group of screens.
Peg3 promoter – Peg3 promoter-driven luciferase inhibitors, primary screen, cell-based, HeLa, luciferase luminescence. inhibition, % at 20 µM. actives 1.7% (n = 360,000). HeLa PEG-Prom luciferase reporter, overnight;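 active means inhibition of at least 50% at 20 µM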
CF NFkB inh – inhibitors of PAF-induced NF-kB signaling, primary screen, cell-based, GFP fluorescence, uHTS. KKLEB NF-kB-GFP reporter, GFP fluorescence overnight. inhibition, % at 5 µM. actives 0.86% (n = 360,000). AID 588850, 2011;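 active means at least 50% inhibition at 5 µM, scaled per plate between neutral and stimulator controls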;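 further: PAF is a Pseudomonas aeruginosa culture filtrate used as stimulus; plate controls were PAF-stimulated DMSO wells for no effect and unstimulated DMSO wells for full effect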
TWEAK Fn14 block – inhibitors of TWEAK-Fn14 signaling, primary screen, luciferase reporter cells, uHTS; inhibition, % at 10 µM; AID 1159606, 2016; TWEAK-stimulated Fn14 reporter cells, luciferase luminescence, 8 h; actives 2% (n = 360,000); in the data active means inhibition above about 50%
KKLEB cytotox – cytotoxicity in KKLEB CF airway cells, primary screen, cytotoxicity control for CF NF-kB inhibitor project, cell-based, uHTS, fluorescence assay plates; KKLEB CF airway cells viability, ATPlite luminescence, overnight; stronger effect = lower value; cells stimulated with P. aeruginosa culture filtrate; activity change (cytotoxicity), % at 5 µM; actives 0.36% (n = 360,000);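 active means corrected activity change at or below -50% at 5 µM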
TROY signal inh – inhibitors of TROY-driven NF-kB signaling, primary screen, Q293 LMP1-TROYcd cells, NF-kB luciferase, uHTS; Q293 LMP1-TROYcd NF-kB luciferase reporter, 4 h; inhibition, % at 10 µM; actives 0.98% (n = 360,000); AID 1347056, 2019;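 active means compounds whose plate-normalised and pattern-corrected inhibition of the luciferase reporter signal at the single screening dose is 50% or more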
HIF-2a block – HIF-2a reporter inhibitors, primary screen, luminescence, 786-0 RCC cells; 786-0 RCC cells HIF-2a reporter, luciferase luminescence, overnight; inhibition, % at 18.8 µM; actives 0.72% (n = 360,000); AID 624352, 2012;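 active means inhibition of the luminescence signal of 40% or more relative to plate controls, in a single-dose primary screen at 18.75 µM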
Mdm2-MdmX confirm – retested Mdm2-MdmX interaction blockers, confirmation, cell-based, luminescence, single concentration, set 2; AID 504601, 2011; SaOS-2 split-luciferase Mdm2/MdmX complementation; inhibition, % at 8 µM; actives 99% (n = 740); shares compounds with HIF-2a block;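 active means mean inhibition of the luminescence signal across two replicates at or above 26 percent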
Target sequence (O15151 whole entry, looked up): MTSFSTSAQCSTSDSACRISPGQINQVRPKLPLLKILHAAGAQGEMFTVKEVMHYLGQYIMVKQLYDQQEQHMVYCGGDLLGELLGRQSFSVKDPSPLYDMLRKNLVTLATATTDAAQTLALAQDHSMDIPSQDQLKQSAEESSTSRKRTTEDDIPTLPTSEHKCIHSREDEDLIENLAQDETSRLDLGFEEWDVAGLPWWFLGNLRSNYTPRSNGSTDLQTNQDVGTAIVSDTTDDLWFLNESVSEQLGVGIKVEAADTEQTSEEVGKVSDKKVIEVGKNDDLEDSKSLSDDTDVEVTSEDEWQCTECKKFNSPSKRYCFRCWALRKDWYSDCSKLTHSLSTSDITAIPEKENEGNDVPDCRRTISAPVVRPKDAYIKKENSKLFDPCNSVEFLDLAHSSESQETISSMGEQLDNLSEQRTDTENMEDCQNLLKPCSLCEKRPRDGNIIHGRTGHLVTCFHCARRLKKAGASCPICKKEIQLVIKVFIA
Target sequence (Q00987 whole entry, looked up): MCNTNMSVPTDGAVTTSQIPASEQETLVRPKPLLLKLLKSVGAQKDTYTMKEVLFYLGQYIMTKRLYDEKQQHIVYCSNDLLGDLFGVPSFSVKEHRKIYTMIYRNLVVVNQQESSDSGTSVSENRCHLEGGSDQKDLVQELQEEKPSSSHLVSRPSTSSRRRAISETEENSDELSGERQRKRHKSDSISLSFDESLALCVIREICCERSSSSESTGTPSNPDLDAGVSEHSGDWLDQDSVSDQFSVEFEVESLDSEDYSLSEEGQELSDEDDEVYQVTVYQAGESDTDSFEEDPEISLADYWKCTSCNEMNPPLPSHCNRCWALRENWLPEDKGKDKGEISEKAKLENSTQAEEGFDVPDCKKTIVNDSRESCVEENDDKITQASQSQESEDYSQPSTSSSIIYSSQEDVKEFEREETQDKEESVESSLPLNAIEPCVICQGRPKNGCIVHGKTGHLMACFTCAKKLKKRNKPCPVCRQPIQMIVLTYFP
HIF-2a conf – HIF-2a reporter inhibitor retest, confirmation, luminescence, 786-0 RCC cells | shares compounds with HIF-2a block | HIF-2a luciferase reporter luminescence, overnight | inhibition, % at 18.8 µM | actives 56% (n = 1,800);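 active means mean inhibition across four replicates of at least 40 percent at the single tested concentration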
HIF-1a counter – HIF-1a luciferase reporter signal reduction – MiaPaCa-2 cells, single concentration, counter-screen for HIF-2a inhibitor project, confirmation. shares compounds with HIF-2a block. MiaPaCa-2 HIF-1a luciferase reporter, desferoxamine, overnight. inhibition, % at 18.8 µM. actives 72% (n = 1,800). AID 651589, 2012;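 active means mean inhibition of the reporter signal across four replicates at the single tested dose of 50% or more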
The depositor's hits bear a star.

For CCOC(=O)C(=Cc1c[nH]c2ccc(S(=O)(=O)N(C)C)cc12)C(=O)OCC the results were Peg3 promoter 33, CF NFkB inh 42, TWEAK Fn14 block 66*, KKLEB cytotox 5, TROY signal inh 8, HIF-2a block 56*, HIF-2a conf 51* and HIF-1a counter 81*.
Screening COC(=O)COc1ccc(/C=N/NC(=O)c2ccc(N(Cc3ccccc3)S(C)(=O)=O)cc2)cc1 returned Peg3 promoter 4, CF NFkB inh -4, TWEAK Fn14 block 0, KKLEB cytotox -10, TROY signal inh 6, HIF-2a block 64*, HIF-2a conf 19 and HIF-1a counter -3.
Screening CN1CCN(CCNC(=O)c2cn(Cc3ccccc3F)nn2)CC1 returned Peg3 promoter -4, CF NFkB inh -1, TWEAK Fn14 block 24, KKLEB cytotox 8, TROY signal inh -9 and HIF-2a block -5.
`CCCCCC(=O)Nc1ccc(-c2csc(C)n2)cc1` gave Peg3 promoter -143, CF NFkB inh -1, TWEAK Fn14 block -16, KKLEB cytotox 3, TROY signal inh -54 and HIF-2a block -160.
Screening O=c1cc(-c2ccccc2)oc2ccc3ccccc3c12 returned Peg3 promoter 43, CF NFkB inh -67, TWEAK Fn14 block 93*, KKLEB cytotox -67*, TROY signal inh 75*, HIF-2a block 51*, HIF-2a conf 70* and HIF-1a counter 57*.
For CCCCNC(=O)CCn1c(=O)c2ccccc2n(CC(=O)Nc2ccccc2OCC)c1=O the results were Peg3 promoter 4, CF NFkB inh 10, TWEAK Fn14 block 16, KKLEB cytotox 7, TROY signal inh 6 and HIF-2a block 20.
CN(C)CC(C(=O)c1ccccc1)c1ccccc1 (stereo unspecified) was read as Peg3 promoter 114*, CF NFkB inh 63*, TWEAK Fn14 block 79*, KKLEB cytotox -51*, TROY signal inh 33, HIF-2a block 86*, Mdm2-MdmX confirm 103*, HIF-2a conf 25 and HIF-1a counter 96*.
`N#Cc1ccccc1OCC(=O)OCC(=O)NC1CCCCC1` gave Peg3 promoter -98, CF NFkB inh -12, TWEAK Fn14 block 8, KKLEB cytotox 0, TROY signal inh 6 and HIF-2a block 15.
Cc1c(Cl)sn(-c2ccc(Cl)cc2)c1=O was read as Peg3 promoter 108*, CF NFkB inh 79*, TWEAK Fn14 block -8, KKLEB cytotox -90*, TROY signal inh -9, HIF-2a block 48* and Mdm2-MdmX confirm 102*.
`CCn1c(SCC(=O)c2cc(C)n(CC3CCCO3)c2C)nc2ccccc21` (stereo unspecified) gave Peg3 promoter -138, CF NFkB inh -4, TWEAK Fn14 block -5, KKLEB cytotox 2, TROY signal inh 6 and HIF-2a block -69.
Screening COc1ccc(CNC(=O)Cn2cnc3c(=O)n(C)c(=O)n(C)c32)cc1 returned Peg3 promoter 8, CF NFkB inh -5, TWEAK Fn14 block 3, KKLEB cytotox 3, TROY signal inh 7, HIF-2a block 42*, HIF-2a conf 36 and HIF-1a counter -7.
CCCCC(c1nc2ccccc2[nH]1)n1c(-c2ccccc2)nc2cc(C)c(C)cc21 (stereo unspecified) was read as Peg3 promoter -5, CF NFkB inh 7, TWEAK Fn14 block -39, KKLEB cytotox 5, TROY signal inh -31 and HIF-2a block -158.
`Cn1c(=O)c(C(=O)NNC(=O)c2ccccc2F)c(O)c2ccccc21` gave Peg3 promoter 17, CF NFkB inh 4, TWEAK Fn14 block -28, KKLEB cytotox -3, TROY signal inh 0 and HIF-2a block -10.
`CCN(Cc1ccccc1)c1ccc(/C=N/N=C(N)N)cc1` gave Peg3 promoter 108*, CF NFkB inh 35, TWEAK Fn14 block 44, KKLEB cytotox -18, TROY signal inh 34, HIF-2a block 93*, Mdm2-MdmX confirm 103*, HIF-2a conf 3 and HIF-1a counter 108*.
`O=C(COC(=O)c1cc(S(=O)(=O)N2CCOCC2)ccc1Cl)NC1CCCCC1` gave Peg3 promoter -6, CF NFkB inh -62, TWEAK Fn14 block -23, KKLEB cytotox 15, TROY signal inh 5 and HIF-2a block 17.
`CCOc1ccccc1NC(=O)N1CCC(C(=O)c2ccc(F)cc2)CC1` gave Peg3 promoter 14, CF NFkB inh -7, TWEAK Fn14 block -21, KKLEB cytotox 0, TROY signal inh -15, HIF-2a block 41*, HIF-2a conf -6 and HIF-1a counter 24.
CCOC(=O)c1ccc(Oc2nc(NC(C)(C)C)nc(N(C)C)n2)cc1 was read as Peg3 promoter 30, CF NFkB inh 16, TWEAK Fn14 block 28, KKLEB cytotox -10, TROY signal inh 24, HIF-2a block 44*, HIF-2a conf 50* and HIF-1a counter -8.
Screening CCC(=O)Nc1cccc(C(=O)/C=C/c2cc(Br)ccc2OC)c1 returned Peg3 promoter 104*, CF NFkB inh 12, TWEAK Fn14 block 94*, KKLEB cytotox 6, TROY signal inh 6, HIF-2a block 84*, Mdm2-MdmX confirm 103*, HIF-2a conf 84* and HIF-1a counter 106*.
For Cc1cc(C(=O)COC(=O)C2=COCCO2)c(C)n1-c1ccc2c(c1)OCO2 the results were Peg3 promoter -247, CF NFkB inh -3, TWEAK Fn14 block -11, KKLEB cytotox 6, TROY signal inh -21 and HIF-2a block -155.
